About 83,000 compounds went through this panel and 20% of them were active in at least one assay; those are over-represented in the sample as a whole.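 Testing used 96-well plates and a 48-hour single-concentration exposure. Example: -40 means 40% of the starting cells died.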 A number with no mark means an inactive call. Activity calls are given as the source filed them. The calls were made as follows: active = growth percent below 10; inactive = the rest.
test system: MDA-MB-468 breast; assay: NCI-60 one-dose screen, 48 h (100 = growth as untreated, 0 = no growth, -100 = all killed); conditions: 10 µM unless noted

Q: How did the growth turn out when COc1cccc(/C=C2/C(=O)N(Cc3ccco3)SC2=S)c1OC was run?
A: The growth was 76%.

Q: With CCCCCc1ccc(S(=O)(=O)Nc2cccc(-c3csc(NCCN4CCN(C)CC4)n3)c2)cc1 as the compound, how does the growth read?
A: The growth was 87.3%.

Q: O=C(C[P+](c1ccccc1)(c1ccccc1)c1ccccc1)C[P+](c1ccccc1)(c1ccccc1)c1ccccc1 was tested. Which growth did it give?
A: Its growth is -33.8% (active).

Q: For CCN1C(=O)N(CC)C2C1NN=c1s/c(=C3\C(=O)N(CCc4ccccc4)c4ccccc43)c(=O)n12 (stereo not given), which growth is on record?
A: Its growth is -11.3% (active).

Q: How did the growth turn out when CC(C)(C)OC(=O)N1Cc2cc3ccccc3nc2C1CO (stereo not given) was run?
A: The growth was 71.7%.

Q: With NCCCNc1nc2ccccc2c2c(=O)c3cc(C(F)(F)F)ccc3sc12 as the compound, how does the growth read?
A: The growth was -49.1% (active).

Q: With CN(C)c1ccc(/C=C/C(=O)c2ccccc2)cc1 as the compound, how does the growth read?
A: Its growth is 90.3%.

Q: Which growth does the source give for CC(=O)[C@H]1CCC/C=C/[C@@H]2C[C@H](O)C[C@H]2[C@H](O)/C=C/C(=O)O1 here?
A: The growth was -34.9% (active).

Q: How did the growth turn out when Cc1cc(C)cc(Nc2nccc(-c3c(-c4ccc(F)cc4)ncn3C3CCNCC3)n2)c1 was run?
A: Its growth is -29.9% (active).

Q: With COc1c(B(O)O)cccc1-c1nc2ccc3[nH]ncc3c2c2c1CCC2 as the compound, how does the growth read?
A: The growth was 60%.

Q: For CCNCCCn1c2c(c3ccc([N+](=O)[O-])cc3c1=O)C(=O)c1cc(OC)cnc1-2, which growth is on record?
A: The growth was -34.3% (active).

Q: How did the growth turn out when COc1ccc(-n2nc(C)c3c(Oc4ccc(NC(=O)Nc5c(Cl)cccc5Cl)cc4)ncnc32)cc1 was run?
A: Its growth is 107%.

Q: How did the growth turn out when NS(=O)(=O)c1ccccc1NC(=O)Nc1nc2ccccc2s1 was run?
A: The growth was 104%.

Q: With O=C(Nc1cccc(Cl)c1)Nc1cc(C(F)(F)F)ccc1Cl as the compound, how does the growth read?
A: Its growth is 1.29% (active).

Q: CCCCC1Nc2nc(SC)n(C)c(=O)c2CN(Cc2ccccc2)C1=O (stereo not given) was tested. Which growth did it give?
A: The growth was 101%.

Q: With COc1ccc2oc(=O)cc(-c3c(C#N)c(N)n4nc(N)c(C#N)c4c3C#N)c2c1 as the compound, how does the growth read?
A: Its growth is 94.7%.

Q: How did the growth turn out when C#CC#CC#CC#CC#CC#CC#CC#CC[C@H]1OC[C@H](COC(=O)O[C@@H](C(=O)O[C@H]2C[C@@]3(O)[C@@H](OC(=O)c4ccccc4)[C@@H]4[C@]5(OC(C)=O)CO[C@@H]5C[C@H](O)[C@@]4(C)C(=O)[C@H](OC(C)=O)C(=C2C)C3(C)C)[C@@H](NC(=O)c2ccccc2)c2ccccc2)O1 was run?
A: The growth was 19.3%.

Q: How did the growth turn out when CC(C)CSc1nc(-c2ccc(F)cc2)c(C#N)c(N2CCCCC2)n1 was run?
A: The growth was 101%.

Q: How did the growth turn out when O=C(NCCNC(=O)c1ccc(Cl)cc1Cl)c1ccc(Cl)cc1Cl was run?
A: Its growth is 104%.

Q: How did the growth turn out when Cn1cnc([N+](=O)[O-])c1/C=C1\Oc2ccc(Br)cc2C1=O was run?
A: The growth was 80.9%.

Q: O=C1CSC(c2c(Cl)cccc2Cl)N1c1nc(Cl)cc(=O)[nH]1 (stereo not given) was tested. Which growth did it give?
A: The growth was 117%.

Q: CCCCNc1nnc2n(Cc3ccccc3)c(=O)c3c4c(sc3n12)CCCC4 was tested. Which growth did it give?
A: The growth was 34.7%.

Q: Which growth does the source give for COc1c(N2CC3CCCNC3C2)c(F)cc2c(=O)c(C(=O)N/N=C/c3ccc(F)cc3)cn(C3CC3)c12 (stereo not given) here?
A: Its growth is 84.4%.

Q: How did the growth turn out when NS(=O)(=O)c1ccc(N2CC(c3nc4ccccc4[nH]3)CC2=O)cc1 (stereo not given) was run?
A: The growth was 113%.

Q: How did the growth turn out when O=Cc1ccc(Cl)c(Cl)c1 was run?
A: Its growth is 119%.

Q: How did the growth turn out when O=C1CC(C(F)(F)F)Cc2nc3ccc(Br)cc3cc21 (stereo not given) was run?
A: The growth was 94.8%.

Q: For COc1cc(-c2nn(-c3cccc(NC(=O)NCCNS(=O)(=O)c4ccc(Cl)cc4)c3)cc2-c2ccncc2)ccc1Cl, which growth is on record?
A: The growth was -35.8% (active).

Q: CCCCC(CCc1ccc([N+](=O)[O-])cc1)(C(C)=O)C(=O)OCC (stereo not given) was tested. Which growth did it give?
A: The growth was 83.8%.

Q: For Cc1ccc(NC(=O)c2ccccc2Cl)cc1, which growth is on record?
A: The growth was 114%.

Q: How did the growth turn out when COc1ccc(Nc2ccnc(N3CCN(c4ccnc5cc(Cl)ccc45)CC3)n2)cc1 was run?
A: Its growth is -16% (active).

Q: For O=C(Nc1nc(-c2ccccc2)nc2c1sc(=S)n2-c1ccccc1)C(F)(F)F, which growth is on record?
A: Its growth is 105%.

Q: Which growth does the source give for CCOc1ccc(/C=C(\C#N)c2cc3ccccc3[nH]2)cc1 here?
A: The growth was 33.4%.

Q: Which growth does the source give for COc1ccc(C(=O)C(CN(C)C)c2ccc(OC)cc2)cc1 (stereo not given) here?
A: The growth was 14.2%.

Q: COc1ccc(N=c2nc3sc4cc(Cl)ccc4n3c(N)c2C#N)cc1 was tested. Which growth did it give?
A: Its growth is -7.79% (active).

Q: Which growth does the source give for C=CCn1c(SCC(=O)c2ccc(OC)cc2)nnc1-c1ccc(OC)cc1 here?
A: Its growth is 90.6%.

Q: O=[N+]([O-])c1ccc(Oc2ccc(-c3ccccc3)cc2)cc1 was tested. Which growth did it give?
A: Its growth is 71.4%.

Q: With O=[N+]([O-])/C(=C/c1ccccc1)c1ccccc1 as the compound, how does the growth read?
A: Its growth is 99%.

Q: Which growth does the source give for COC(=O)N/N=C/c1c[n+]([O-])c2ccccc2[n+]1[O-] here?
A: The growth was 110%.

Q: CCCC(=O)NC(c1ccc2c(c1)OCO2)c1ccc2cccnc2c1O (stereo not given) was tested. Which growth did it give?
A: Its growth is -16% (active).

Q: For CCCCCCCCCCCCCCCCCC1=NC(C)(CO)CO1 (stereo not given), which growth is on record?
A: The growth was 82%.
